Holding throughout (experiment): DAPPL (digital affinity profiling via proximity ligation, sequencing); 10 mM Tris-HCl pH 7.5, 50 mM NaCl, 1 mM DTT, 4% glycerol, room temperature, 30 min; GST-TFs on glutathione beads, 16-mer random dsDNA library, 0.1% formaldehyde crosslink after washing; high values mean tight binding
Holding throughout (details): protein: recombinant; tags: N-terminal GST; dsDNA, one strand shown

In one experiment the target is T1, ELK1 (Homo sapiens, UniProt P19419 1-428).
T1 sequence: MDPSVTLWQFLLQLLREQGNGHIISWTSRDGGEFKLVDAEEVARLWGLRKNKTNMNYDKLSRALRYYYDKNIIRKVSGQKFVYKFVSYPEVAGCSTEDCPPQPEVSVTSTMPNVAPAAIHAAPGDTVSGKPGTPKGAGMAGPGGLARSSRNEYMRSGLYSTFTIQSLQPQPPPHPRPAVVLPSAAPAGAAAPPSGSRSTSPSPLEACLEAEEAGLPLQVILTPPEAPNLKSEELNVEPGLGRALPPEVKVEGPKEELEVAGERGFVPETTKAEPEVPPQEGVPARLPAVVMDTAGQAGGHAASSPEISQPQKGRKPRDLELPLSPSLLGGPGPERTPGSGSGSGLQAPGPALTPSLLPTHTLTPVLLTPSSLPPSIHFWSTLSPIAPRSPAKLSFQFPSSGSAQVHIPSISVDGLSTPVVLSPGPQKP
The essentials:
(§1)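 GST fusions of human transcription factors were expressed in yeast and captured with glutathione beads. Once given DNA barcodes and pooled alongside a tag-only sample, they were incubated for 30 min at room temperature with 200 nmole of a random double-stranded 16-mer DNA library in Tris/NaCl/DTT/glycerol buffer, then washed, crosslinked (0.1% formaldehyde), proximity-ligated, PCR-amplified and sequenced on an Illumina NextSeq500. The binding signal of each hexamer is its read frequency for a factor divided by its frequency for the tag-only sample.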

A further experiment deals with ELF1 (Homo sapiens, UniProt P32519 1-619). The essentials:
as §1

The next experiment has as its target ETV5 (Homo sapiens, UniProt P41161 1-510). Put shortly:
as §1

The next experiment addresses T2, ELK4 (Homo sapiens, UniProt P28324-2 1-405).
T2 sequence: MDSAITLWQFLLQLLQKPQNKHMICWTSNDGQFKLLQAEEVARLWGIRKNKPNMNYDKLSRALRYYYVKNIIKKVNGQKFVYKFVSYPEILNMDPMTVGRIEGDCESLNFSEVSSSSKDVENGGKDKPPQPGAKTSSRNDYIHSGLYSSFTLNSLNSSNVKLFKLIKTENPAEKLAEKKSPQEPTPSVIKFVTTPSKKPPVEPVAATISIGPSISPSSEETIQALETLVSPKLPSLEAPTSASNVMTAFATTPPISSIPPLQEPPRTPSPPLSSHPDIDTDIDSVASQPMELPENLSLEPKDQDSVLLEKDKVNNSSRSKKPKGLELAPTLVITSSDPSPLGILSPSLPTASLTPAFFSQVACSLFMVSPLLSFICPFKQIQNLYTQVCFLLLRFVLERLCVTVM
The essentials:
as §1

Another experiment has as its target T3, ETV2 (Homo sapiens, UniProt O00321 1-342).
T3 sequence: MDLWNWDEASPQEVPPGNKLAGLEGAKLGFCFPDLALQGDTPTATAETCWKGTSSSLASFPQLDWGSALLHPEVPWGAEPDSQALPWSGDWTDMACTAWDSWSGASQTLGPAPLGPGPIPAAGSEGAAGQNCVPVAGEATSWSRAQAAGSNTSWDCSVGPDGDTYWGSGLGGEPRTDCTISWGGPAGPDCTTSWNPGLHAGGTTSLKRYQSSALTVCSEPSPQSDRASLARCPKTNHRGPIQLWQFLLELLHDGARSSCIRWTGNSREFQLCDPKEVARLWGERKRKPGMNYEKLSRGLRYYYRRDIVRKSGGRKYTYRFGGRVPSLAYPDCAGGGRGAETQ
Put shortly:
as §1

The target in another experiment is ETV1 (Homo sapiens, UniProt P50549 1-477). The essentials: as §1
ETV1, sequence (P50549 whole entry): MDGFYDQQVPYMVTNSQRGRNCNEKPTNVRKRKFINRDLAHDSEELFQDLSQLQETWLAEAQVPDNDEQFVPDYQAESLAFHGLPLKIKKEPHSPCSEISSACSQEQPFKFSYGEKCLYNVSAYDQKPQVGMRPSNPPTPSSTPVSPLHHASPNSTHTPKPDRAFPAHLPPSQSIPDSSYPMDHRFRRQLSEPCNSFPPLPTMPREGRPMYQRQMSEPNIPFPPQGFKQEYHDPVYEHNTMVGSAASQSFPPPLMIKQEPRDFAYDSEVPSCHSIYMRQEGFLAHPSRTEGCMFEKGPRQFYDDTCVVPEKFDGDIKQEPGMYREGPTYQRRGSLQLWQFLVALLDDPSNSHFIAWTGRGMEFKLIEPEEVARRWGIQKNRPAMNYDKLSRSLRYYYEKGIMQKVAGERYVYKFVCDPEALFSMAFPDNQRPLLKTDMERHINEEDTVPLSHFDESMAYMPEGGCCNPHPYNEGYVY
In a further experiment the target is T4, ERF (Homo sapiens, UniProt P50548 1-548).
T4 sequence: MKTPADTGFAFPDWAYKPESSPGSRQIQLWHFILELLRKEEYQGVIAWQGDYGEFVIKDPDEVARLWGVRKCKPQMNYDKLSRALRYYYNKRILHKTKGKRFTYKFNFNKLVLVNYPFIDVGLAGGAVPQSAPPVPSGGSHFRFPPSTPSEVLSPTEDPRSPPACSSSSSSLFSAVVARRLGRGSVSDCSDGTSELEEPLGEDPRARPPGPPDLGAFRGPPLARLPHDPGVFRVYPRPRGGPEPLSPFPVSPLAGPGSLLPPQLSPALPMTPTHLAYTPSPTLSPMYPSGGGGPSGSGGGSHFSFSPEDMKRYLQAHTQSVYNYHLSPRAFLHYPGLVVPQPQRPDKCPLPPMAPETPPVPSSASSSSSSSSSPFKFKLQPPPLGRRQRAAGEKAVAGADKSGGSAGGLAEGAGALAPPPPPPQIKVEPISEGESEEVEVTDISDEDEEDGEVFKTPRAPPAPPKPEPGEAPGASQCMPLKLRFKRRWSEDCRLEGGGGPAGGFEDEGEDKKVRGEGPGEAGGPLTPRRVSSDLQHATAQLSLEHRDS
The essentials: as §1

The target of another experiment is T5, SPDEF (Homo sapiens, UniProt O95238 1-335).
T5 sequence: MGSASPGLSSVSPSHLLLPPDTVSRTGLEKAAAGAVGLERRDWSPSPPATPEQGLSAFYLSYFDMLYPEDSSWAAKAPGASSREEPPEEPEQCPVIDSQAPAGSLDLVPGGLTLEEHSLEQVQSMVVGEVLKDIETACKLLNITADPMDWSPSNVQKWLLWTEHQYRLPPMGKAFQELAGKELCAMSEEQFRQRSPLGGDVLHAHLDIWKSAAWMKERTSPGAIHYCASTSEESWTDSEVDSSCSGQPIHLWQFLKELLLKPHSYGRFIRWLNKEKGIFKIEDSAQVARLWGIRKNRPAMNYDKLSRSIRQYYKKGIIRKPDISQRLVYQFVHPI
Put shortly: as §1

The next experiment deals with T6, GABPA (Homo sapiens, UniProt Q06546 1-454).
T6 sequence: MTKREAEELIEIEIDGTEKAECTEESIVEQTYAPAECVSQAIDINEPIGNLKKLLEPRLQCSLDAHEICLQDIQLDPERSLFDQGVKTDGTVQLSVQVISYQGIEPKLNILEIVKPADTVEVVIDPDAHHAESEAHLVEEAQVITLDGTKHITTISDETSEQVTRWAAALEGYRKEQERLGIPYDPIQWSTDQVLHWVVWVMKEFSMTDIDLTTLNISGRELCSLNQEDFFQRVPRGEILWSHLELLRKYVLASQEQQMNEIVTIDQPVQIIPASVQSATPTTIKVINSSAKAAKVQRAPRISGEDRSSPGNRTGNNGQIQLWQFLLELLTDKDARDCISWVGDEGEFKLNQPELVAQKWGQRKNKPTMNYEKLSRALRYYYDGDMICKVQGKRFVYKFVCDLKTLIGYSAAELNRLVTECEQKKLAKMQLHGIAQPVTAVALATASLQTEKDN
The essentials: as §1

A further experiment addresses T7, EHF (Homo sapiens, UniProt Q9NZC4 1-300).
T7 sequence: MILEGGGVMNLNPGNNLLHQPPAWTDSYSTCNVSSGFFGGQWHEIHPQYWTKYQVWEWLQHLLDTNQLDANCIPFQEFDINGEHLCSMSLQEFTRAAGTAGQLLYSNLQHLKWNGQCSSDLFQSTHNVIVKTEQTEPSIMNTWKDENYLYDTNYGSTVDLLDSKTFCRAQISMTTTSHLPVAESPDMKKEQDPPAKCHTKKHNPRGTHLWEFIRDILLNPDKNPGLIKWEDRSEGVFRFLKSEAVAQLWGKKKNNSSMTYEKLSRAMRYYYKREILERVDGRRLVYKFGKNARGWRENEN
The essentials:
as §1

The target in a further experiment is SPIB (Homo sapiens, UniProt Q01892 1-262). Put shortly:
as §1

A further experiment deals with T8, FEV (Homo sapiens, UniProt Q99581 1-238).
T8 sequence: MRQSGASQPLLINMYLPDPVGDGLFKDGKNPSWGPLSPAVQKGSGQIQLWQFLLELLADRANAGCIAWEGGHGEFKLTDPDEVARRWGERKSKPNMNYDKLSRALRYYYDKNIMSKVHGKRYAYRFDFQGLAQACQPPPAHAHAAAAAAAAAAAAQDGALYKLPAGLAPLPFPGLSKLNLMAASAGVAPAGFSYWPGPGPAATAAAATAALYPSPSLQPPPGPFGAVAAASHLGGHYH
The essentials:
as §1

The target of a further experiment is ELF4 (Homo sapiens, UniProt Q99607 1-663). Put shortly:
as §1

In the next experiment the target is T9, ETS2 (Homo sapiens, UniProt P15036 1-469).
T9 sequence: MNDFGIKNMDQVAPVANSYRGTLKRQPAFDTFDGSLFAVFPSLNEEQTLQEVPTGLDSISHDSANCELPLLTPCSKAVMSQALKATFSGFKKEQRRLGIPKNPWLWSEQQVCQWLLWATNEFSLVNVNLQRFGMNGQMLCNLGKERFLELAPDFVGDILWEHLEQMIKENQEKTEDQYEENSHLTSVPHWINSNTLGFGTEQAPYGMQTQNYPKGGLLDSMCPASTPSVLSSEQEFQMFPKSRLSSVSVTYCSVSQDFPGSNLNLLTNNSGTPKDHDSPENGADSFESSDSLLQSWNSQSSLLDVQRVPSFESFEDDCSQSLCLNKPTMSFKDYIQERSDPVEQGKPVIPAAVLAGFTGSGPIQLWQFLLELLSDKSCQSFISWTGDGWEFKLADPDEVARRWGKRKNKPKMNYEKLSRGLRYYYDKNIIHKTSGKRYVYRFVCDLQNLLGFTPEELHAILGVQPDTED
The essentials:
as §1

For a further experiment, the target named is T10, ETV7 (Homo sapiens, UniProt Q9Y603 1-341).
T10 sequence: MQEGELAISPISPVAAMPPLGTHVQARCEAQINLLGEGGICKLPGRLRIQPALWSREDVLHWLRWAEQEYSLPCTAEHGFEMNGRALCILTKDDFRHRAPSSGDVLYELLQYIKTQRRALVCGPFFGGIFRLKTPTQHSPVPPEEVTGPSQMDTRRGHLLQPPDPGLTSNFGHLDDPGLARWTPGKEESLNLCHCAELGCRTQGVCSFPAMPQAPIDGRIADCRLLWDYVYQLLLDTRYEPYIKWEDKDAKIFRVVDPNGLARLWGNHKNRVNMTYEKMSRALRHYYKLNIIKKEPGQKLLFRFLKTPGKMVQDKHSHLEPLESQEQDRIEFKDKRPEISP
The essentials: as §1

In a further experiment the target is T11, ETV3 (Homo sapiens, UniProt P41162-2 1-143).
T11 sequence: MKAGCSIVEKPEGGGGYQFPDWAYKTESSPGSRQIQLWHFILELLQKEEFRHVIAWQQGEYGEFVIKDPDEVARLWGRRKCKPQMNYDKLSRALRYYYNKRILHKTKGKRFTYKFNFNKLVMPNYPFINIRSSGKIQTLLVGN
Put shortly:
as §1

The target of a further experiment is ETV6 (Homo sapiens, UniProt P41212 1-452). The essentials:
as §1

ELF1, sequence (P32519 whole entry): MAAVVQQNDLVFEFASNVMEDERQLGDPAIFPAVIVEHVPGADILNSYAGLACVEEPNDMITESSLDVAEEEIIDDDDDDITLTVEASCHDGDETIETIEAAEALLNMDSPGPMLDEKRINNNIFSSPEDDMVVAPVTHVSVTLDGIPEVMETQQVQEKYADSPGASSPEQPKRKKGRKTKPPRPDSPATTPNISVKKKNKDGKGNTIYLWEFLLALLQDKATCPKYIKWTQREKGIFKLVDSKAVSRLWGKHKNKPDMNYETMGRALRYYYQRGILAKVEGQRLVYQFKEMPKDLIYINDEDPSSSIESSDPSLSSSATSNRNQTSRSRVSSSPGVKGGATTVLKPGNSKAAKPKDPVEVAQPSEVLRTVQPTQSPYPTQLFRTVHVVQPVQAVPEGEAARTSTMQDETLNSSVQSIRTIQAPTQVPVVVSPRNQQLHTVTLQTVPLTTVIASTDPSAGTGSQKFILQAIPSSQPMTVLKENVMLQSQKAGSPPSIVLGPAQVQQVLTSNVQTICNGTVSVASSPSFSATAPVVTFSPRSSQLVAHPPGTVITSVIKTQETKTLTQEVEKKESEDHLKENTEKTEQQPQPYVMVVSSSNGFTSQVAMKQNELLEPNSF
ETV5, sequence (P41161 whole entry): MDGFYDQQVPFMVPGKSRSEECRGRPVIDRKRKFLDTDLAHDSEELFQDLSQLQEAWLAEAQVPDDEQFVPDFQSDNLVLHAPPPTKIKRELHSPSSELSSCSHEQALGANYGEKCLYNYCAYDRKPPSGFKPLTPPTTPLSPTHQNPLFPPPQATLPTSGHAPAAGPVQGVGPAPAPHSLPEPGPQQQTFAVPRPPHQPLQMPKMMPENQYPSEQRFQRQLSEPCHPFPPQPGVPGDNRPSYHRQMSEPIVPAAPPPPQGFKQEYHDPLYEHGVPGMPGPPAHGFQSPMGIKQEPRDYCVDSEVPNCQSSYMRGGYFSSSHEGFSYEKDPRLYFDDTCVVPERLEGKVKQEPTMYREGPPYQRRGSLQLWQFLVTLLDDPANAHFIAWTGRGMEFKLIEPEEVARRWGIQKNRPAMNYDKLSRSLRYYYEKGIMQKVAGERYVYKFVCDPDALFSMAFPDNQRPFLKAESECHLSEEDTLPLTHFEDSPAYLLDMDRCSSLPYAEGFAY
ELF4, sequence (Q99607 whole entry): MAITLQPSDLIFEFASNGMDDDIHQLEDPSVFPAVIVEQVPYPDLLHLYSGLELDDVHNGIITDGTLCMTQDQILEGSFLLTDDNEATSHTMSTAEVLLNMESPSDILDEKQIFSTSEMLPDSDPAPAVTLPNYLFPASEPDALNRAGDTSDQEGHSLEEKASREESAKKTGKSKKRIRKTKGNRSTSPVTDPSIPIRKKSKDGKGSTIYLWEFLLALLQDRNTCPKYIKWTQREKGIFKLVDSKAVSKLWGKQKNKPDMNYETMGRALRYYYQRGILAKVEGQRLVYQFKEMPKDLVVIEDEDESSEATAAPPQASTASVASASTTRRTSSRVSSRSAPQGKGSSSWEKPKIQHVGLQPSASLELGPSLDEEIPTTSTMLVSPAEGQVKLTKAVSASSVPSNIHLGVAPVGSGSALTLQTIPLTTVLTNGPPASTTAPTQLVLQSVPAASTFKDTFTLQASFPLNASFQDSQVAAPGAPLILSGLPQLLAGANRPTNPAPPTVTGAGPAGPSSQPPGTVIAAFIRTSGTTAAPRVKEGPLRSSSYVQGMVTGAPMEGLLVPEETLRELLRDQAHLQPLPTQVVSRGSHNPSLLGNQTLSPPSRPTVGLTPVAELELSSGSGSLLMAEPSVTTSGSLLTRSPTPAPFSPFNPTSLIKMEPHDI
ETV6, sequence (P41212 whole entry): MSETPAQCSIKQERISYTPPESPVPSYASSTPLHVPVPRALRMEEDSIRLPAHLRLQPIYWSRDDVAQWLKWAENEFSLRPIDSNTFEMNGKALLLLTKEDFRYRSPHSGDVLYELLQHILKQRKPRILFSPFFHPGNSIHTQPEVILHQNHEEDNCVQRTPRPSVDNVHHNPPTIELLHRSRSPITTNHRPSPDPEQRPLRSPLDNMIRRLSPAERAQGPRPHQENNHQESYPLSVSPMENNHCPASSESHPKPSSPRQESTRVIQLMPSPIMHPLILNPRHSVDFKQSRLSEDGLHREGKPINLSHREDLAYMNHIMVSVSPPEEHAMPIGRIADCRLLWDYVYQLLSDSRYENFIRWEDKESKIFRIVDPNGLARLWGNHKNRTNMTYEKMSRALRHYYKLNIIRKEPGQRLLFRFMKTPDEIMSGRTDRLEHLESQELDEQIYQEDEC
SPIB, sequence (Q01892 whole entry): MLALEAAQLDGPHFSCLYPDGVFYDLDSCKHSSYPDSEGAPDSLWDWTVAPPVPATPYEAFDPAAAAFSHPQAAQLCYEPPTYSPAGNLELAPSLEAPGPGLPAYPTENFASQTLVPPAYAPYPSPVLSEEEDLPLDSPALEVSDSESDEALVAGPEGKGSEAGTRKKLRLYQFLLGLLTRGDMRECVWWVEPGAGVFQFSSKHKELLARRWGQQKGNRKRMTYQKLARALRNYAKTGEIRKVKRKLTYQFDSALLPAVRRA

For ACGGTA, the binding signal with ELK1 was 1.03 fold enrichment (6-mer frequency, TF over GST control); with ELF1 it was 1.01 fold enrichment (6-mer frequency, TF over GST control); with ETV5, 1.04 fold enrichment (6-mer frequency, TF over GST control); with ELK4 it was 1.02 fold enrichment (6-mer frequency, TF over GST control); in the experiment with ETV2 it was 1.03 fold enrichment (6-mer frequency, TF over GST control); with ETV1, 1.01 fold enrichment (6-mer frequency, TF over GST control). Further, the binding signal with ERF is 1.09 fold enrichment (6-mer frequency, TF over GST control); with SPDEF, 1.05 fold enrichment (6-mer frequency, TF over GST control).
Consider GTAACC, for which the binding signal in the experiment with GABPA is 1.01 fold enrichment (6-mer frequency, TF over GST control); with ELF1, 1.05 fold enrichment (6-mer frequency, TF over GST control); with EHF, 1.11 fold enrichment (6-mer frequency, TF over GST control); in the experiment with SPIB, 1.1 fold enrichment (6-mer frequency, TF over GST control); with FEV it was 1.04 fold enrichment (6-mer frequency, TF over GST control); in the experiment with ETV5 it was 1.05 fold enrichment (6-mer frequency, TF over GST control). Also, the binding signal with ELF4 is 1.05 fold enrichment (6-mer frequency, TF over GST control); with ELK4, 1.02 fold enrichment (6-mer frequency, TF over GST control); with ETV2 it was 1.06 fold enrichment (6-mer frequency, TF over GST control); with ETV1, 1.09 fold enrichment (6-mer frequency, TF over GST control); with ERF it was 1.11 fold enrichment (6-mer frequency, TF over GST control); with ETS2 it was 1.1 fold enrichment (6-mer frequency, TF over GST control). Further, the binding signal with SPDEF is 1.03 fold enrichment (6-mer frequency, TF over GST control); with ETV7, 1.07 fold enrichment (6-mer frequency, TF over GST control); in the experiment with ETV3, 1.13 fold enrichment (6-mer frequency, TF over GST control); with ETV6, 1.07 fold enrichment (6-mer frequency, TF over GST control).

The record behind these values is paper PMC7862700, “An all-to-all approach to the identification of sequence-specific readers for epigenetic DNA modifications on cytosine”.
